This is an account of results in PubChem BioAssay (NCI).

Molecules are shown by their SMILES. The panel holds about 83,000 compounds, 20% with a hit somewhere; the sample as a whole holds those more often.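 Single-concentration screen, 48 h exposure, 96-well plates. Endpoint: percent growth. Below 10 = active.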 Values without a mark were called inactive. Active and inactive are the calls of the source.

Some test systems named below: NCI-H23 lung; NCI-H226 lung; NCI-H322M lung; HOP-62 NSCLC; NCI-H460 lung; HOP-92 NSCLC; NCI-H522 lung; A549/ATCC NSCLC; 786-0 renal; COLO 205 colon; DU-145 prostate; K-562 leukemia; MALME-3M melanoma; MDA-MB-231 breast; RXF 393 renal; SF-268 CNS; SF-295 CNS; SF-539 CNS; UACC-257 melanoma; M14 melanoma.
Test in all cases: NCI-60 one-dose screen, 48 h (100 = growth as untreated, 0 = no growth, -100 = all killed)
What all share (conditions): 10 µM unless noted

As for `C[n+]1c(/C=C/c2c(O)ccc3ccccc23)ccc2ccccc21`, the growth in the assay with NCI-H23 lung is 37.2%; with NCI-H226 lung, 47.5%; with NCI-H322M lung it was 42.9%; with HOP-62 NSCLC, 54.8%; with NCI-H460 lung it was 9.44% (active); in the assay with HOP-92 NSCLC it was -10.2% (active). The growth with NCI-H522 lung was -6.6% (active); in the assay with A549/ATCC NSCLC, 51.3%; with 786-0 renal, 49.2%; in the assay on COLO 205 colon it was 25.3%; with DU-145 prostate, 49.1%; with K-562 leukemia, 6.81% (active). Further, the growth with MALME-3M melanoma was 40.4%; with MDA-MB-231 breast, 24.8%; with RXF 393 renal, 37.9%; with SF-268 CNS, 61.2%; in the assay on SF-295 CNS, 40.6%; in the assay on SF-539 CNS, -14.9% (active). Further, the growth is 46.1% in the assay with UACC-257 melanoma and 34.3% in the assay with M14 melanoma.
As to `O=C(NNC(=O)N1c2ccccc2C=Cc2ccccc21)c1ccc2ccccc2c1`, the growth with NCI-H23 lung is 98.4%; with NCI-H226 lung it was 95.5%; with NCI-H322M lung it was 99%; in the assay on HOP-62 NSCLC, 99.1%; in the assay on NCI-H460 lung it was 100%; in the assay with HOP-92 NSCLC, 81.4%. The growth was 85.9% in the assay with NCI-H522 lung; 95.7% in the assay on A549/ATCC NSCLC; 96.1% in the assay on 786-0 renal; 101% with COLO 205 colon; 95.5% in the assay with DU-145 prostate; 87.2% in the assay on K-562 leukemia. Also, the growth in the assay on MALME-3M melanoma was 95.6%; in the assay on MDA-MB-231 breast, 94.2%; in the assay on RXF 393 renal, 103%; in the assay on SF-268 CNS it was 91.4%; with SF-295 CNS, 93.5%; in the assay with SF-539 CNS it was 92.2%. Moreover, the growth with UACC-257 melanoma is 103%; with M14 melanoma, 101%.
In the case of `O=C1/C(=C/c2ccc(Cl)cc2)CN(C(=O)CCN2CCC(=NO)CC2)C/C1=C\c1ccc(Cl)cc1`, the growth with NCI-H23 lung was -57% (active); in the assay with NCI-H226 lung, -20.5% (active); in the assay with NCI-H322M lung it was -75% (active); with HOP-62 NSCLC it was -80.1% (active); in the assay with NCI-H460 lung, -67% (active); in the assay with HOP-92 NSCLC it was -39.1% (active). The growth in the assay with NCI-H522 lung was -92.1% (active); in the assay with A549/ATCC NSCLC, 2.34% (active); in the assay with 786-0 renal, -76.9% (active); in the assay with COLO 205 colon it was -83.9% (active); with DU-145 prostate it was -89.2% (active); in the assay on K-562 leukemia, -13.9% (active). Further, the growth with MALME-3M melanoma was -49.5% (active); in the assay on MDA-MB-231 breast, -83.1% (active); in the assay on RXF 393 renal, -91.3% (active); in the assay with SF-268 CNS, -60.1% (active); in the assay on SF-295 CNS, -76.3% (active); in the assay on SF-539 CNS it was -84.5% (active). Besides, the growth in the assay on UACC-257 melanoma was -76.7% (active); with M14 melanoma, -45.2% (active).
As to `N/C(=N\S(=O)(=O)c1ccccc1)Nc1nc2ccccc2s1`, the growth was 87.9% in the assay on NCI-H23 lung; 76.7% with NCI-H226 lung; 91.1% in the assay with NCI-H322M lung; 86.3% in the assay on HOP-62 NSCLC; 107% in the assay on NCI-H460 lung; 76.2% with HOP-92 NSCLC. In addition, the growth in the assay on NCI-H522 lung was 73.2%; with A549/ATCC NSCLC it was 95.9%; in the assay with 786-0 renal it was 95.4%; in the assay with COLO 205 colon, 96.4%; with DU-145 prostate, 111%; with K-562 leukemia, 84.9%. Further, the growth in the assay on MALME-3M melanoma is 105%; with MDA-MB-231 breast, 92.3%; with RXF 393 renal it was 99.4%; with SF-268 CNS, 92.2%; in the assay on SF-295 CNS, 92.7%; in the assay on SF-539 CNS, 91.2%. Also, the values for the growth with UACC-257 melanoma and with M14 melanoma were 92.6% and 101%, respectively.
In the case of `Cc1csc(NC(c2ccccc2)c2c(C)nc3ccccn23)n1` (stereo not given), the growth in the assay with NCI-H23 lung is 95.6%; in the assay on NCI-H226 lung it was 94.8%; in the assay with NCI-H322M lung it was 104%; in the assay with HOP-62 NSCLC, 95.4%; with NCI-H460 lung it was 102%; with HOP-92 NSCLC it was 68.4%. For the same compound, the growth was 95.3% in the assay with NCI-H522 lung; 99.1% in the assay with A549/ATCC NSCLC; 100% with 786-0 renal; 106% with COLO 205 colon; 110% with DU-145 prostate; 88.1% in the assay with K-562 leukemia. Moreover, the growth in the assay on MALME-3M melanoma was 97.2%; in the assay with MDA-MB-231 breast, 96.8%; in the assay with RXF 393 renal, 122%; in the assay on SF-268 CNS, 103%; in the assay with SF-295 CNS it was 87.1%; in the assay on SF-539 CNS it was 101%. Further, the growth in the assay with UACC-257 melanoma is 94.8%; in the assay on M14 melanoma, 95.3%.
For `Nc1nc(-c2ccccc2)c(CCCOc2ccc(NC(=O)CBr)cc2)c(=O)[nH]1`, the growth was 94.4% with NCI-H23 lung; 100% in the assay with NCI-H226 lung; 135% in the assay on NCI-H322M lung; 134% with HOP-62 NSCLC; 108% in the assay with NCI-H460 lung; 99.6% in the assay with HOP-92 NSCLC. In addition, the growth with NCI-H522 lung was 71.8%; in the assay on A549/ATCC NSCLC, 93.3%; in the assay with 786-0 renal, 115%; in the assay on COLO 205 colon, 118%; in the assay with DU-145 prostate, 104%; in the assay with K-562 leukemia it was 94.3%. Also, the growth in the assay with MALME-3M melanoma is 123%; with MDA-MB-231 breast, 87.4%; with RXF 393 renal, 106%; in the assay with SF-268 CNS it was 91.8%; with SF-295 CNS, 117%; in the assay with SF-539 CNS it was 93.1%. Moreover, the growth with UACC-257 melanoma was 86.9%; with M14 melanoma, 104%.
As to `NC1=C(/C(N)=N/O)C(c2ccccc2)c2ccc3ccccc3c2O1` (stereo not given), the growth in the assay on NCI-H23 lung was 28.7%; with NCI-H226 lung, 1.84% (active); in the assay on NCI-H322M lung, 40%; in the assay on HOP-62 NSCLC, 26.2%; in the assay with NCI-H460 lung, 1.37% (active); with HOP-92 NSCLC, 29.8%. The growth with NCI-H522 lung is 5.81% (active); in the assay on A549/ATCC NSCLC it was 21.2%; in the assay with 786-0 renal, 29%; in the assay on COLO 205 colon, -5.32% (active); in the assay with DU-145 prostate, 9% (active); with K-562 leukemia, 13.2%. In addition, the growth with MALME-3M melanoma was 46.4%; in the assay with MDA-MB-231 breast, 8.69% (active); in the assay with RXF 393 renal it was -14.1% (active); with SF-268 CNS it was 33%; in the assay with SF-295 CNS it was -0.153% (active); in the assay on SF-539 CNS, -32.4% (active). The growth in the assay on UACC-257 melanoma is 46.7%; with M14 melanoma, 11.7%.
